# Reference: PubChem BioAssay (NCI)
# The panel holds about 79,000 compounds, 15% with a hit somewhere; the sample as a whole holds those more often. Values without a mark were called inactive. Calls of active or inactive are those of the source. Cut-off read from the data, not from the text of the source: active = growth inhibition above about 70%; inactive = the rest.
# Key:
# [1] = NCI Yeast Anticancer Drug Screen. Data for the rad50 strain (AID 155);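 note: 0% = growth of vehicle-only cultures of the same strain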; details: S. cerevisiae rad50 strain growth inhibition; at 50.0 µM; active compounds read high
# In short: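 Yeast carrying a defined DNA repair defect were exposed to test compounds, and growth was compared with vehicle-treated controls to give percent inhibition.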
# [2] = NCI Yeast Anticancer Drug Screen. Data for the mec2-1 strain (AID 157); details: S. cerevisiae mec2-1 strain, at 50.0 µM, active compounds read high
# In short: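 Strain: mec2-1 (DNA repair/cell cycle alteration). Compound exposure, then growth measured; inhibition expressed relative to vehicle.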
# [3] = NCI Yeast Anticancer Drug Screen. Data for the sgs1 mgt1 strain (AID 161);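 note: 0% = growth of cultures given vehicle only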; details: S. cerevisiae sgs1 mgt1 strain, at 50.0 µM, active compounds read high
# In short: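 Mutant yeast exposed to compound; growth scored against vehicle-only wells.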
# [4] = NCI Yeast Anticancer Drug Screen. Data for the cln2 rad14 strain (AID 165);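 note: 0% = growth equal to vehicle treated cultures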; details: S. cerevisiae cln2 rad14 strain, at 50.0 µM, active compounds read high
# In short: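 Compounds are applied to the cln2 rad14 yeast strain, and growth is then compared with that of vehicle-treated cultures to give inhibition.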
# [5] = NCI Yeast Anticancer Drug Screen. Data for the bub3 strain (AID 167); details: S. cerevisiae bub3 mutant strain, at 50.0 µM, active compounds read high
# In short: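 Compounds were applied to a genetically altered yeast strain carrying a cell-cycle control defect. Growth inhibition was scored against vehicle-treated controls.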
# [6] = NCI Yeast Anticancer Drug Screen. Data for the mlh1 rad18 strain (AID 175); details: S. cerevisiae mlh1 rad18 strain growth inhibition; at 50.0 µM; active compounds read high
# In short: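 Read-out is yeast growth inhibition, calculated against vehicle-only controls. The compound was applied to a strain engineered with DNA damage repair alterations.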
SMILES,growth inhibition [1],growth inhibition [2],growth inhibition [3],growth inhibition [4],growth inhibition [5],growth inhibition [6]
[Cu+2].[Cu+2].[O-]c1ccccc1C=Nc1ccccc1[O-].[O-]c1ccccc1C=Nc1ccccc1[O-],7.25%,-0.95%,-1.2%,16.9%,2.1%,1.55%
CS(=O)(=O)C(c1nc2n(c1O)/C(=N/C(=O)Nc1ccc(Cl)cc1)N=N2)c1nc2n(c1O)/C(=N/C(=O)Nc1ccc(Cl)cc1)N=N2,-14.9%,4.5%,-8.5%,-16.3%,1.3%,-1.15%
CC(C)C(=O)OCC1OC(n2cnc3c(=S)nc[nH]c32)C(OC(=O)C(C)C)C1OC(=O)C(C)C (configuration not stated),-6.8%,2.2%,2.4%,-13.4%,-9.55%,2.1%
COc1ccc2occc2c1,0%,-1.55%,-17.7%,2.7%,-0.75%,10.1%
O=c1cc(-c2ccccc2F)[nH]c2ccc(N3CCCC3)cc12,13.6%,6.2%,25.5%,0.65%,22.3%,23.6%
COc1ccc2[nH]c(=O)ccc2c1,1.6%,0.35%,-2.3%,-0.5%,12.7%,-2.95%
CN(CC(=O)c1ccc(Cl)cc1)Cc1cccc2ccccc12,18.2%,-5.8%,51.4%,11.7%,22.9%,38.8%
CC1=CC(C)(C)NC(=S)N1c1ccccc1O,-0.95%,25.6%,15.3%,-16.4%,41.8%,41%
O=C(O)c1ccc(O)c2ccccc12,-21.9%,-21.2%,-15.4%,-24.7%,-13.1%,-21.9%
CCN(CC)CCSSCCN(CC)CC,-9%,3.7%,-7.05%,-15.2%,2.35%,5.3%
C(/C=C\c1ccccc1)=Nc1ccccc1,8%,-11.8%,-4.55%,9.35%,0.2%,17.1%
Nc1on(C(=O)c2ccccc2)c(=O)c1Cc1ccccc1,-19.2%,3.6%,15.9%,-36%,2.25%,-2.1%
CC(C)(CCN)[N+](=O)[O-],-5.15%,9.15%,17.9%,-88.3%,5.55%,-2.5%
O=C(O)CCC(=O)c1ccc2c3c1CCCC3CC2 (configuration not stated),52.8%,51.5%,48.5%,29%,17.2%,70.7% (active)
O=C1NC(O)c2cccc([N+](=O)[O-])c2O1 (configuration not stated),19.4%,9.1%,15%,65.5%,-14.8%,30.8%
CCc1nc(Nc2cccc(Cl)c2)c2cnn(-c3ccccc3)c2n1,-11.2%,-8.35%,-4.35%,-48.4%,14.7%,-6.85%
O=C1C(=O)C([n+]2cccc3ccccc32)=C([O-])C2=C1C1c3ccccc3C2c2ccccc21,98.8% (active),98.4% (active),98.9% (active),98.8% (active),91% (active),98.6% (active)
S=c1sc2cscc2s1,-6.7%,18.6%,-8.5%,28.6%,-3%,-1.8%
c1ccc2sc(SCSc3nc4ccccc4s3)nc2c1,2.65%,-31.9%,-18.1%,-13.7%,-1.05%,-30.9%

SMILES,growth inhibition [1],growth inhibition [2],growth inhibition [3],growth inhibition [4],growth inhibition [5],growth inhibition [6]
NC(=O)C1(c2cccs2)CCCC1,4.9%,3.4%,6.5%,-26.1%,-12.3%,26.2%
CC(C)(C)OC(=O)Cc1c[nH]c2ccccc12,-38.2%,-27.1%,-9.45%,-19.1%,-27.6%,-41.1%
O=c1/c(=C/c2cccc([N+](=O)[O-])c2)sc2nc3ccccc3n12,-9.95%,-12.7%,-18.1%,-4.65%,-10.1%,-12.7%
Cc1cc(CC(O)(c2ccccc2)c2ccccc2)nc2[nH]c(=O)ccc12,0.7%,-6.7%,-1.05%,44.9%,6.95%,-1.35%
NC1=NC(=O)C2(CCCCC2)S1,-9.6%,-4.8%,-21.2%,-47.6%,-8%,-24.6%
Clc1ccc(C=NC23CC4CC(CC(C4)C2)C3)cc1Cl,-19.1%,-24.1%,-16.2%,17.6%,7.55%,12%
CN(N=O)C(=O)NC(C=O)C(O)C(O)C(O)CO (configuration not stated),5.25%,-23.4%,28.4%,12.2%,0.4%,1.6%
CC(C)=CCCc1cc(-c2cc(CCC=C(C)C)nc(N)n2)nc(N)n1,3.5%,-10.9%,-3.2%,-7.1%,-22.9%,15.1%
CC(C)COc1ccc(O)cc1,8.95%,-3.55%,-16.5%,-43.5%,-11%,3.35%
COc1ccc2[nH]c3c(c(=O)c2c1)CCCC3,-1.15%,-12.9%,2.85%,-6.2%,5.8%,-12.7%
CCOC(=O)c1c(-c2ccc(Cl)cc2)c(C#N)c(=S)n(C2OC(COC(C)=O)C(OC(C)=O)C(OC(C)=O)C2OC(C)=O)c1-c1ccccc1 (configuration not stated),-1.45%,-3.9%,-6.8%,25.9%,17.9%,4.7%
Cn1c(=O)c2c(nc(NN)n2C)n(C)c1=O,1.15%,-10.8%,-2.65%,-25%,10.9%,4.7%
COc1ccc(OC)c(C(=O)C2=C(c3cc(OC)ccc3OC)CCC2)c1,7.3%,38.4%,33.2%,2.1%,44.4%,28.4%
CC1=CC(O)(Cc2ccccc2)CC(C)(C)C1 (configuration not stated),2.1%,-36.2%,-17.9%,-0.9%,-27.9%,-28.9%
NC(=O)CNC(=O)c1ccc(N)cc1,16.8%,7.6%,11.2%,15.6%,1.25%,18.4%
C=C(C)CN(C#N)CC(=C)C,-15.2%,10.6%,6.35%,-17.2%,-3.95%,3.45%
CN1C(=O)c2cnc3ccccc3c2C1(O)c1ccccc1 (configuration not stated),-1.75%,1.35%,2.4%,5.25%,0%,3.9%
C[C@@H]1CC[C@]2(C)C3(C)CC[C@]2(OC3=O)[C@@]12CC(c1ccoc1)OC2=O (some centres not stated),-5.9%,-13.8%,-9.35%,-7.45%,-5.45%,-42.3%
